Source: PubChem (National Center for Advancing Translational Sciences (NCATS))
The list is not random: actives were taken first. Their share in the collection is about 1.8%.
p53ts 32C kill = p53ts cell cytotoxicity, permissive temperature; 130,000 tested, 0.93% active; Potency, µM (titrated, usually from 46.1 µM), for inactives: at the highest dose activity change, negative = cytotoxicity, actives largely listed as cytotoxic; AID 924; H1299-p53A138V at 32C, ATP luminescence viability, 24 h;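 further: 0% = DMSO and -100% = full killing by reference compound; nearly all actives have a fitted effect of over 55% in size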
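ATP-content luminescence (ATPlite) read-out after 24 h compound exposure at 32C in H1299-p53A138V cells (600/well). Tested up to 46 uM. Normalized to DMSO (0%) and 100 uM tamoxifen (100% killing); Hill-fit AC50.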
IkB sig inh = suppresses IkB signaling in ABC-DLBCL reporter cells; ABC-DLBCL IkBa-CBG/CBR dual luciferase ratio, 4 h; response scale: scaled: untreated 0%, proteasome inhibitor 100%; Potency, µM (highest dose often 57.1 µM), for inactives: at the highest dose IkBa stabilization activation; 110,000 tested, 0.04% active; AID 445; active means well fitted curve in the direction sought with a large enough effect in the signal ratio, not every such curve was filed as active; inconclusive means small, poorly fitted or top-dose-only effect, or a change in a side signal; the % refers to the signal ratio;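 further: the direction sought is a rising ratio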
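Curves were fitted separately to fusion (green), unfused (red) and ratio luminescence, then classed by r2, magnitude and activity. Cells: OCI-Ly3, 4 h compound plus doxycycline at 37C; 10 uM MG-132 defined full response.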
p53ts 39C kill = p53ts cell cytotoxicity, nonpermissive temperature | H1299-p53A138V viability at 39C, ATP luminescence, 24 h | Potency, µM (doses to about 46.1 µM), for inactives: at the highest dose activity change, negative = cell killing, hits mostly cytotoxic | 130,000 tested, 1.5% active | AID 902; further: on the % scale 0 is the no-effect control and ±100 the full control effect; nearly all actives have a fitted effect of over 55% in size
Peg3 imprint = genomic imprint erasure induction | mouse ES Peg3-LacZ reporter, beta-gal luminescence, 40 h | Potency, µM (doses to about 60.7 µM), without a hit: top-dose activity change, positive = activation, hits mostly activators | 110,000 tested, 0.02% active
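Gelatin-coated wells received 300 freshly trypsinized female ES cells with a Peg3LacZ-Neo reporter on the maternal allele, then incubated 40 hours at 37C. BetaGlo was added for 5 minutes at room temperature before a single luminescence read.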
* hit, by the source's call; u = inconclusive; x = no result shown; [ ] = another dose, or the depositor's remark. Unless noted, the call rests on the fitted dose curve; in most records, active means well fitted curve in the direction sought with a large enough effect; inconclusive means small, poorly fitted or top-dose-only effect, or another doubt; inactive means no such curve, though single readings can be large; an effect the other way counts as inactive or inconclusive. Potency means the concentration at half of the fitted maximal effect.

SMILES	p53ts 32C kill	IkB sig inh	p53ts 39C kill	Peg3 imprint
NC(=NCc1ccc(Cl)c(Cl)c1)NC(=O)c1nc(Cl)c(N)nc1N	13µM*	-16%	13µM*	-12%
Cc1ccc(Cc2c(C)nc3nc(SCC(=O)NC4CCC(C)CC4)nn3c2C)cc1 (configuration not stated)	23%	3%	20µM*	13%[10.9 µM]
O=S(=O)(NCc1ccccc1)c1ccc2[nH]c3c(c2c1)CCCCC3	4%	-3%	32µM*	-7%[10.9 µM]
COc1cccc(NS(=O)(=O)c2ccc3c(c2)n(C)c(=O)c(=O)n3C)c1	-18%	5%	-8%	-2%
O=C(O)c1ccccc1NS(=O)(=O)c1ccc(F)c(Cl)c1	4%	x	11%	x
COc1ccc(NC(=O)c2ccc(-c3ccc(-c4noc(C)n4)cc3C)cc2)cc1N1CCN(C)CC1	u	u	20µM*	-31%
O=c1[nH]n(-c2cccc3cccnc23)c(=O)c2ccccc12	5%	-2%	-7%	24%
Brc1ccc(-c2nc(-c3ccncc3)no2)o1	-6%	-1%	0%	-27%
CCCCCCCCCCCCC(=O)N1CCCC[C@H]1CNC(=O)[C@@H](N)CCCCN	-7%	0%	32µM*	-35%
Cc1cccc(CCNC(=O)CCc2c(C)nc3c(-c4ccc(F)cc4)c(C)nn3c2C)c1	-3%	u	u	-8%[10.9 µM]
c1ccc2c(c1)Cc1cc3cc4c(cc3nc1-2)OCO4	1µM*	x	1.3µM*	-90%
CC(C)NC(=O)N1CC2(CCN(C(=O)c3ccco3)CC2)C1	0%	3%[11.4 µM]	3%	x
CCN1CCN(c2cc(C)c3cc(NC(=O)c4cc(OC)cc(OC)c4)ccc3n2)CC1	u	-5%	2.5µM*	-12%[10.9 µM]
c1ccc(-n2nnc3c(N4CCOCC4)ncnc32)cc1	13µM*	u	13µM*	-85%
Cc1nn(C(=O)c2ccc3c(c2)OCO3)c(N)c1-c1ccccc1	13µM*	12%	u	-15%
O=C1c2ccccc2NC(c2ccc3c(c2)OCCO3)N1c1ccc2c(c1)OCCO2 (configuration not stated)	6.3µM*	0%	5µM*	-89%
COc1ccccc1Nc1c2c(nc3ccc(NC(=O)c4cccc(F)c4)cc13)CCCC2	10µM*	-1%	5µM*	-38%[10.9 µM]
CC[C@]1(O)C[C@H]2CN(CCc3c([nH]c4ccccc34)[C@](C(=O)OC)(c3cc4c(cc3OC)N(C=O)[C@H]3[C@@](O)(C(=O)OC)[C@H](OC(C)=O)[C@@]5(CC)C=CCN6CC[C@]43[C@H]65)C2)C1	u	u	32µM*	x
Cc1ccc(Cl)cc1N1CCN(C2(c3ccccc3)C(=O)c3ccccc3C2=O)CC1	6%	7%	-2%	-1%[10.9 µM]
O=C(CC1C(=O)NCCN1C(=O)Nc1ccccc1)Nc1ccc2c(c1)OCCO2 (configuration not stated)	21%	0%	11%	-4%
COc1cccc(-c2cc(NCc3cccs3)ncn2)c1	25µM*	-1%[11.4 µM]	u	-47%
COc1ccc2c(c1OC)C(=O)N1c3ccccc3COC21 (configuration not stated)	13µM*	2%	16µM*	-47%
CCCCC(=O)Nc1cccc(-c2cn3ccsc3n2)c1	u	-2%	-26%	-22%
CCCCN(CC)S(=O)(=O)c1ccc(C(=O)Nc2nnc(-c3cccs3)o2)cc1	u	u	13µM*	-33%
Cn1c(=O)[nH]c(=O)c2c1nc(CN1CCN(c3cccc(Cl)c3)CC1)n2CCCc1ccccc1	5µM*	7%	4µM*	-79%
SMILES	p53ts 32C kill	IkB sig inh	p53ts 39C kill	Peg3 imprint
COc1cc(C(=O)Nc2ccc3c(c2)OCCO3)ccc1OC(F)F	16µM*	u	13µM*	-75%
CCOCc1cc(CN2CCN(c3ccccc3OC)CC2)c(O)c2ncccc12	5%	2%	20µM*	25%[10.9 µM]
COc1cccc(NC(=O)c2ccc(CN3CCOCC3)cc2)c1	13µM*	u	10µM*	-75%
CCCCN(C(=O)NC(=O)Nc1nc2ccc(OC)cc2s1)S(C)(=O)=O	13µM*	-4%	u	-49%
CC(C)c1ccc(Nc2c(-c3ccccn3)nc3ccccn23)cc1	-21%	u	16µM*	-20%[10.9 µM]
Cn1ccc2c(OCC(=O)NCc3ccccc3Cl)cccc2c1=O	10%	u	-13%	-7%[10.9 µM]
COc1ccc(NC(=O)C(C)N(c2ccc(C)cc2)S(C)(=O)=O)c(OC)c1 (configuration not stated)	-3%	2%	6%	-9%
Cc1cc2cc3c(cc2nc1SCC(=O)N1c2ccccc2CC1C)OCO3 (configuration not stated)	1%	x	7%	x
COC(=O)c1ccccc1NC(=O)c1cc2c(s1)-c1ccccc1OC2	29%	u	-11%	-8%[10.9 µM]
O=C(CS(=O)(=O)Cc1ccccc1)N1CCN(Cc2ccc3c(c2)OCO3)CC1	13µM*	9%	13µM*	-64%
COc1ccc(CNC(=O)CSc2nnc(C)c3c(C)n(-c4ccccc4)nc23)c(OC)c1	14%	u	13µM*	-4%[10.9 µM]
